Shown are actives, neighbours in structure and some others; about 7.4% of the full set was active somewhere.
ELG1 genotox – inducers of genotoxicity in HEK293T ELG1-luciferase cells; actives 1.3% (n = 330,000); HEK293T ELG1-luciferase reporter, luminescence, 16 h; Potency, µM (series often up to 46 µM), actives largely listed as activators; also: nearly all actives have a fitted effect of over 60% in size
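Genotoxic stress is detected as increased luminescence from luciferase-tagged ELG1 in HEK293T cells, measured with ONE-Glo after a 16 hr treatment at 37 °C.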
NPC1 promoter act – activates the NPC1 promoter. Huh7 NPC1 promoter luciferase reporter, 24 h. Potency, µM (series often up to 9.22 µM), most hits filed as activators. actives 2.4% (n = 320,000); also: nearly all actives have a fitted effect of over 60% in size
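Luminescence read-out of NPC1 promoter-driven luciferase in stably transfected Huh7 cells; compounds delivered in DMSO and left 24 h at 37C, 5% CO2, qHTS titration format.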
Rab9 promoter act – Rab9 promoter activation; Huh7 Rab9 promoter-luciferase reporter, luminescence, 24 h; Potency, µM (doses to about 9.22 µM), most hits filed as activators; actives 2.8% (n = 320,000); AID 485297; also: nearly all actives have a fitted effect of over 60% in size
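Quantitative HTS format; Huh7 Rab9-luciferase reporter cells (1500/well) receive compound 2 h post-plating, incubate 24 h at 37 °C, then get luciferase reagent for 10 min before luminescence reading.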
SMN2 splice up – SMN2 splice variant enhancement | HEK293 SMN2-luciferase splicing reporter, luminescence, 30-36 h | Potency, µM (doses to about 46.1 µM), most hits filed as activators | actives 2.8% (n = 210,000); also: nearly all actives have a fitted effect of over 55% in size
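HEK293 cells carry an SMN2 minigene-luciferase reporter in which exon 7 inclusion puts luciferase in frame. Cells were seeded at 2000 cells/well, attached for 10-12 hours, then exposed to compounds for 30-36 hours at 37C before ONE-Glo luminescence.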
Luc counter – Kinase-Glo luciferase inhibition (counter-screen); Kinase-Glo luciferase, ATP luminescence, 8 min; Q27757; actives 0.28% (n = 200,000); Potency, µM (doses to about 38.3 µM), hits mostly inhibitors; also: nearly all actives have a fitted effect of over 60% in size
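Recombinant Kinase-Glo luciferase, 10 uM ATP (linear range), luciferin; imidazole pH 7.2 / KCl / MgCl2 / Tween / BSA buffer; 8 min RT; luminescence.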
FLuc modulator – counter-screen for miR-21 project: firefly luciferase inhibitors or activators. P08659. purified FLuc, Km substrates, luminescence inhibition. Potency, µM (doses to about 57.5 µM), actives largely listed as inhibitors. actives 6.9% (n = 360,000). AID 588342; also: nearly all actives have a fitted effect of over 55% in size
Target sequence (P08659 whole entry, looked up): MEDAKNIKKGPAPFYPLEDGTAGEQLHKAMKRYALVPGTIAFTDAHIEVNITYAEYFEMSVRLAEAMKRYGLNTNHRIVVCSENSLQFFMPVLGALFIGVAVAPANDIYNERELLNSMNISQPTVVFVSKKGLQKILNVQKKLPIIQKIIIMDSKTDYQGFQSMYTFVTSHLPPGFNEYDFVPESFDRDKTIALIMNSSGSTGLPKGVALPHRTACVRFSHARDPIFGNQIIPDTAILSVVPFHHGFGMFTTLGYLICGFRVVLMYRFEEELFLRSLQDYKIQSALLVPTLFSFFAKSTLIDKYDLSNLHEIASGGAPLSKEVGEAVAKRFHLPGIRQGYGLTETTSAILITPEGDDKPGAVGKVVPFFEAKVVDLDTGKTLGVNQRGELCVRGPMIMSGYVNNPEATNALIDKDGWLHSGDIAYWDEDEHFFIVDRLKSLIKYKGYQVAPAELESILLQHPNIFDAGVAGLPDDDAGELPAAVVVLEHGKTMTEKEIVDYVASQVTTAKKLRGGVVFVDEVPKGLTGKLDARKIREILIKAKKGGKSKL
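Purified P. pyralis luciferase, 10 nM final, with Km-level 10 uM D-luciferin and 10 uM ATP in 50 mM Tris acetate pH 7.5, 10 mM Mg acetate, 0.01% Tween-20, 0.05% BSA; 6-point qHTS titration about 60 µM downward; luminescence read.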
Of the large screens only hits and unclear results are named; the others gave an inactive call. Calls follow the shape of the dose curve; as a rule, active = well fitted curve in the direction sought with a large enough effect; inconclusive = small, poorly fitted or top-dose-only effect, or another doubt; inactive = no such curve, though single readings can be large; an effect the other way counts as inactive or inconclusive.

COc1ccc(NC(=O)C(NC(=O)/C=C\c2ccc3c(c2)OCO3)c2ccc(OC)cc2)cc1 (stereo not drawn)	none (no result: ELG1 genotox, NPC1 promoter act, Rab9 promoter act, Luc counter)
Cc1ccc(C(=O)Nc2cc(C)c(OCC(=O)N3CCOCC3)c(C)c2)cc1	ELG1 genotox inconclusive, NPC1 promoter act inconclusive, Rab9 promoter act 2.8µM, SMN2 splice up 11µM, FLuc modulator 0.67µM
COc1ccc2nc(NC(=O)Cc3ccc(OC)c(S(=O)(=O)N4CCOCC4)c3)sc2c1	FLuc modulator 23.9µM
CN(C)/C=N/C(=S)Nc1cc(Cl)cc(Cl)c1	none
CCOC(=O)Nc1nc2ccccc2s1	ELG1 genotox 3.7µM, NPC1 promoter act 3.2µM, Rab9 promoter act 3.5µM, SMN2 splice up inconclusive, FLuc modulator 6.7µM
COC(=O)Cc1[nH]n(-c2nc3ccccc3s2)c(=O)c1C(C)=O	ELG1 genotox inconclusive, Luc counter inconclusive, FLuc modulator 9.5µM
CN(C)c1ccc(-c2nc3ccccn3c2/N=C/c2ccc(Br)cc2)cc1	ELG1 genotox inconclusive, NPC1 promoter act inconclusive, Rab9 promoter act inconclusive, SMN2 splice up 3.16µM, Luc counter inconclusive, FLuc modulator 0.601µM
CCOC(=O)N1CCN(C(=O)CN(c2ccccc2)S(C)(=O)=O)CC1	none
CC(C)(C)c1ccc(OC(=O)c2ccc3nsnc3c2)cc1	FLuc modulator 7.6µM
O=c1c(-c2cc3ccccc3o2)[n+]([O-])c2ccccc2n1OCc1ccccn1	ELG1 genotox inconclusive, NPC1 promoter act inconclusive, Rab9 promoter act inconclusive, SMN2 splice up inconclusive, FLuc modulator 12µM
CCOC(=O)c1c(O)c2ccccc2oc1=O	FLuc modulator inconclusive (no result: SMN2 splice up, Luc counter)
Cc1ccc(NC(=O)CSc2nc(N)c3cc4c(nc3n2)CCCC4)cc1	FLuc modulator 2.1µM
CC(=O)N1CCc2cc(S(=O)(=O)CCC(=O)Nc3ccc(C)cc3Br)ccc21	none (no result: ELG1 genotox, NPC1 promoter act, Rab9 promoter act, Luc counter)
Cn1c(=Nc2ccccc2)sc2ccccc21	ELG1 genotox inconclusive, FLuc modulator 21µM
COc1ccc(C(=O)NC(=O)Nc2cc(C)ccn2)cc1	ELG1 genotox inconclusive, NPC1 promoter act 0.79µM, Rab9 promoter act 0.79µM, FLuc modulator 0.19µM (no result: SMN2 splice up, Luc counter)
Oc1ccc(F)cc1-c1cc(-c2ccc3c(c2)OCCO3)n[nH]1	ELG1 genotox inconclusive, NPC1 promoter act 3.2µM, Rab9 promoter act 1.8µM, SMN2 splice up 13µM, FLuc modulator 2.4µM
CC(=O)Nc1ccc(NC(=O)COC(=O)/C=C/c2ccc3c(c2)OCO3)cc1	none (no result: SMN2 splice up, Luc counter)
CCOC(=O)c1nnc2c(-c3ccc(F)cc3)c(C)nn2c1N	none (no result: ELG1 genotox, NPC1 promoter act, Rab9 promoter act, Luc counter)
COc1ccc(-c2nnc(N(C)C(=O)c3ccco3)s2)cc1OC	none (no result: SMN2 splice up, Luc counter)
COC(=O)[C@]1(C)N[C@H](CN(C)C(=O)c2ccc(C)cc2)[C@@H]2C(=O)N(C)C(=O)[C@@H]21	none (no result: NPC1 promoter act, Rab9 promoter act, SMN2 splice up, Luc counter, FLuc modulator)
O=C(O)COc1ccccc1/C=N/NC(=O)c1ccc2c(c1)OCCO2	FLuc modulator 1.5µM (no result: SMN2 splice up, Luc counter)
COc1cc(C(=O)Nc2cc(C)ccn2)cc(OC)c1OC	none
CCOC(=O)c1sc(NC(=O)CN2C(=O)C3CC=CCC3C2=O)nc1C (stereo not drawn)	none (no result: SMN2 splice up, Luc counter)
COc1ccc(S(=O)(=O)NNC(=O)c2cc3ccccc3o2)cc1	none
CC(=O)c1cc2c(cc1NC(=O)c1ccc(C)cc1)OCCO2	FLuc modulator 5.4µM (no result: SMN2 splice up, Luc counter)
Cc1cc(C)n(-c2ccc(Cl)c(C(=O)O)c2)n1	FLuc modulator 19µM (no result: SMN2 splice up)
COc1ccccc1NS(=O)(=O)c1cccc(C(=O)N/N=C/c2c(CO)cnc(C)c2O)c1	none (no result: SMN2 splice up, Luc counter)
O=C(Nc1ccc(Cc2ccncc2)cc1)c1ccco1	NPC1 promoter act inconclusive, Rab9 promoter act inconclusive, FLuc modulator 19µM
CCN(C(=O)CSc1nnnn1C)C1CCS(=O)(=O)C1 (stereo not drawn)	none (no result: SMN2 splice up, Luc counter)
CCCCNC(=O)Nc1nc2ccc(CC)cc2s1	ELG1 genotox inconclusive, NPC1 promoter act inconclusive, Rab9 promoter act inconclusive, SMN2 splice up inconclusive, FLuc modulator 6.7µM
Nc1nc(CSC(=S)N2CCOCC2)nc(Nc2ccc(F)cc2)n1	ELG1 genotox inconclusive, Rab9 promoter act inconclusive, SMN2 splice up 14µM, FLuc modulator inconclusive
Cc1ccc(N(C(=O)c2csnn2)C(C(=O)NC2CCCCC2)c2ccco2)cc1 (stereo not drawn)	none (no result: SMN2 splice up, Luc counter)
CCOC(=O)C1CCN(C(=O)c2ccc3nc(-c4ccc(OC)cc4)c(-c4ccc(OC)cc4)nc3c2)CC1	none (no result: SMN2 splice up, Luc counter)
